Assay results published in PubChem BioAssay AID1159580 (chemical genetic matrix, 2015).
Values joined by “and” are separate entries in the source; they are usually repeats but may differ in a detail not shown here. Equal values may be shown once. Screen size: about 5,500 compounds; about 2,000 (36%) were called active. Roughly 18% stayed inconclusive and do not appear here. Rule as the data show it: active = normalized growth mostly below about 0.91 (no sharp cut-off); inconclusive = no clear call, values can overlap the other calls; inactive = mostly above about 0.92. This is one part of the list.

Test: chemical genetic growth profiling, strain panel (AID 1159580);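 also: tested at 20 µM; growth read once vehicle control cultures reached saturation at 30 °C; 1 = growth at the plate median or of vehicle wells; lower values mean less growth of the strain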
Details: growth OD

Measured: normalized growth

Cn1c(=O)c2[nH]c(C3CCCC3)nc2n(C)c1=O
inactive: S. cerevisiae deletion strains, locus YJR075W, strain HOC1, stronger effect = lower value 1.01 and 1.04 | S. cerevisiae deletion strains, locus YKL009W, strain mrt4, stronger effect = lower value 1 | S. cerevisiae deletion strains, locus YKL068W, stronger effect = lower value 1.02 | S. cerevisiae deletion strains, locus YKL085W, strain MDH1 (second series), stronger effect = lower value 1.05 | S. cerevisiae deletion strains, locus YKL085W, strain MDH1, stronger effect = lower value 1.05 | S. cerevisiae deletion strains, locus YKL160W, strain elf1, stronger effect = lower value 0.983 | S. cerevisiae deletion strains, locus YKL190W, strain CNB1, stronger effect = lower value 1.02 | S. cerevisiae deletion strains, locus YKR001C, strain vps1, stronger effect = lower value 1 | S. cerevisiae deletion strains, locus YKR026C, strain gcn3, stronger effect = lower value 1 | S. cerevisiae deletion strains, locus YKR091W, strain srl3, stronger effect = lower value 0.991 | S. cerevisiae deletion strains, locus YLL001W, strain dnm1, stronger effect = lower value 0.97 | S. cerevisiae deletion strains, locus YLL026W, stronger effect = lower value 0.989 | S. cerevisiae deletion strains, locus YLL041C, strain sdh2, stronger effect = lower value 0.988 | S. cerevisiae deletion strains, locus YLR027C, strain aat2, stronger effect = lower value 0.995 | S. cerevisiae deletion strains, locus YLR039C, strain RIC1, stronger effect = lower value 0.966 | S. cerevisiae deletion strains, locus YLR058C, strain SHM2, stronger effect = lower value 1.01 | S. cerevisiae deletion strains, locus YLR102C, strain apc9, stronger effect = lower value 0.999 | S. cerevisiae deletion strains, locus YLR113W, strain HOG1, stronger effect = lower value 1 | S. cerevisiae deletion strains, locus YLR221C, strain rsa3, stronger effect = lower value 0.988 | S. cerevisiae deletion strains, locus YLR258W, strain gsy2, stronger effect = lower value 0.972 | S. cerevisiae deletion strains, locus YLR262C, strain YPT6 (second series), stronger effect = lower value 0.997 | S. cerevisiae deletion strains, locus YLR262C, strain YPT6, stronger effect = lower value 1.04 | S. cerevisiae deletion strains, locus YLR268W, strain sec22, stronger effect = lower value 0.988 | S. cerevisiae deletion strains, locus YLR320W, strain mms22, stronger effect = lower value 0.989 | S. cerevisiae deletion strains, locus YLR330W, strain CHS5, stronger effect = lower value 1.01 | S. cerevisiae deletion strains, locus YLR342W, strain FKS1 (second series), stronger effect = lower value 1 | S. cerevisiae deletion strains, locus YLR342W, strain FKS1, stronger effect = lower value 0.986 | S. cerevisiae deletion strains, locus YLR357W, strain rsc2, stronger effect = lower value 0.954 | S. cerevisiae deletion strains, locus YLR370C, strain arc18, stronger effect = lower value 0.997 | S. cerevisiae deletion strains, locus YLR371W, strain rom2, stronger effect = lower value 0.997 | S. cerevisiae deletion strains, locus YLR384C, strain iki3, stronger effect = lower value 0.986 | S. cerevisiae deletion strains, locus YLR418C, strain cdc73, stronger effect = lower value 0.989 | S. cerevisiae deletion strains, locus YML016C, strain PPZ1, stronger effect = lower value 1.02 | S. cerevisiae deletion strains, locus YML032C, strain rad52, stronger effect = lower value 0.99 | S. cerevisiae deletion strains, locus YML120C, strain ndi1, stronger effect = lower value 0.992 | S. cerevisiae deletion strains, locus YML124C, strain tub3, stronger effect = lower value 0.998 | S. cerevisiae deletion strains, locus YMR058W, strain fet3, stronger effect = lower value 1 | S. cerevisiae deletion strains, locus YMR078C, strain ctf18, stronger effect = lower value 0.996 | S. cerevisiae deletion strains, locus YMR125W, strain sto1, stronger effect = lower value 0.979 | S. cerevisiae deletion strains, locus YMR129W, stronger effect = lower value 0.999 | S. cerevisiae deletion strains, locus YMR205C, strain PFK2, stronger effect = lower value 0.988 | S. cerevisiae deletion strains, locus YMR223W, strain ubp8, stronger effect = lower value 0.989 | S. cerevisiae deletion strains, locus YMR231W, strain pep5, stronger effect = lower value 0.988 | S. cerevisiae deletion strains, locus YMR263W, strain SAP30, stronger effect = lower value 1.02 and 0.995 | S. cerevisiae deletion strains, locus YMR307W, strain GAS1, stronger effect = lower value 1.05 and 1.01 | S. cerevisiae deletion strains, locus YNL067W, strain RPL9B, stronger effect = lower value 1.02 | S. cerevisiae deletion strains, locus YNL071W, strain lat1, stronger effect = lower value 0.997 | S. cerevisiae deletion strains, locus YNL128W, strain TEP1, stronger effect = lower value 1.01 and 0.993 | S. cerevisiae deletion strains, locus YNL153C, strain GIM3, stronger effect = lower value 1.01 and 0.975 | S. cerevisiae deletion strains, locus YNL175C, strain NOP13, stronger effect = lower value 0.977 | S. cerevisiae deletion strains, locus YNL183C, strain NPR1, stronger effect = lower value 0.942 | S. cerevisiae deletion strains, locus YNL197C, strain WHI3, stronger effect = lower value 0.935 | S. cerevisiae deletion strains, locus YNL209W, strain ssb2, stronger effect = lower value 0.996 | S. cerevisiae deletion strains, locus YNL224C, strain SQS1, stronger effect = lower value 0.989 | S. cerevisiae deletion strains, locus YNL233W, strain BNI4, stronger effect = lower value 1.01 | S. cerevisiae deletion strains, locus YNL248C, strain rpa49, stronger effect = lower value 0.968 | S. cerevisiae deletion strains, locus YNL250W, strain rad50, stronger effect = lower value 1 | S. cerevisiae deletion strains, locus YNL271C, strain bni1, stronger effect = lower value 0.989 | S. cerevisiae deletion strains, locus YNL298W, strain CLA4, stronger effect = lower value 0.998 | S. cerevisiae deletion strains, locus YNL307C, strain MCK1, stronger effect = lower value 0.996 | S. cerevisiae deletion strains, locus YNL322C, strain KRE1 (second series), stronger effect = lower value 0.985 | S. cerevisiae deletion strains, locus YNL322C, strain KRE1, stronger effect = lower value 1.01 | S. cerevisiae deletion strains, locus YNR049C, strain mso1, stronger effect = lower value 0.994 | S. cerevisiae deletion strains, locus YNR052C, strain pop2, stronger effect = lower value 1 | S. cerevisiae deletion strains, locus YOL006C, strain TOP1, stronger effect = lower value 1.05 | S. cerevisiae deletion strains, locus YOL012C, strain htz1 0.701 | S. cerevisiae deletion strains, locus YOL147C, strain pex11, stronger effect = lower value 0.986 | S. cerevisiae deletion strains, locus YOR001W, strain rrp6, stronger effect = lower value 0.989 | S. cerevisiae deletion strains, locus YOR061W, strain CKA2, stronger effect = lower value 1.01 | S. cerevisiae deletion strains, locus YOR069W, strain VPS5, stronger effect = lower value 1.01 | S. cerevisiae deletion strains, locus YOR070C, strain gyp1, stronger effect = lower value 0.998 | S. cerevisiae deletion strains, locus YOR080W, strain dia2, stronger effect = lower value 0.985 | S. cerevisiae deletion strains, locus YOR083W, strain WHI5 (second series), stronger effect = lower value 0.977 | S. cerevisiae deletion strains, locus YOR083W, strain WHI5, stronger effect = lower value 0.99 | S. cerevisiae deletion strains, locus YOR106W, strain vam3, stronger effect = lower value 0.991 | S. cerevisiae deletion strains, locus YOR136W, strain idh2, stronger effect = lower value 0.988 | S. cerevisiae deletion strains, locus YOR144C, strain elg1, stronger effect = lower value 0.998 | S. cerevisiae deletion strains, locus YOR184W, strain ser1, stronger effect = lower value 0.981 | S. cerevisiae deletion strains, locus YOR231W, strain MKK1, stronger effect = lower value 0.981 | S. cerevisiae deletion strains, locus YOR265W, strain rbl2, stronger effect = lower value 1 | S. cerevisiae deletion strains, locus YOR270C, strain vph1, stronger effect = lower value 1.02 | S. cerevisiae deletion strains, locus YOR290C, strain snf2, stronger effect = lower value 0.925 | S. cerevisiae deletion strains, locus YOR316C, strain cot1, stronger effect = lower value 0.999 | S. cerevisiae deletion strains, locus YPL051W, strain arl3, stronger effect = lower value 0.992 | S. cerevisiae deletion strains, locus YPL055C, strain LGE1, stronger effect = lower value 1.02 | S. cerevisiae deletion strains, locus YPL078C, strain atp4, stronger effect = lower value 0.997 | S. cerevisiae deletion strains, locus YPL106C, strain sse1, stronger effect = lower value 0.985 | S. cerevisiae deletion strains, locus YPL240C, strain hsp82, stronger effect = lower value 0.983 | S. cerevisiae deletion strains, locus YPL241C, strain CIN2, stronger effect = lower value 1.04 and 1.01 | S. cerevisiae deletion strains, locus YPL256C, strain CLN2, stronger effect = lower value 0.953 | S. cerevisiae deletion strains, locus YPR119W, strain clb2, stronger effect = lower value 0.997 | S. cerevisiae deletion strains, locus YPR141C, strain kar3, stronger effect = lower value 0.997 | S. cerevisiae deletion strains, locus YPR163C, strain tif3, stronger effect = lower value 0.998 | S. cerevisiae deletion strains, locus YPR167C, strain met16, stronger effect = lower value 0.997 | S. cerevisiae deletion strains, strain wtn01, stronger effect = lower value 1.01 | S. cerevisiae strains, strain wild type, stronger effect = lower value 1.01
